High-throughput results as filed in PubChem.
KB-V1 cytotox: KB-V1 MDR subline cytotoxicity | Potency, µM (doses to about 46.1 µM), hits mostly cytotoxic | AID 1347076 | KB-V1 MDR cells viability, CellTiter-Glo, 72 h | 400,000 tested, 3.4% active; also: nearly all actives have a fitted effect of over 60% in size
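Cytotoxicity toward P-gp-expressing KB-V1 cells was determined as loss of CellTiter-Glo luminescence after 72 h at 37 degrees C. Compounds were tested in quantitative HTS format across a concentration range, with curves fitted to normalized data.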
TGFb SMAD3 inh: TGF-b pathway inhibition; 410,000 tested, 1.2% active; HepG2 CAGA-GFP TGF-b/SMAD3 reporter, GFP fluorescence, 18 h; TGF-beta stimulated, 500 pg/mL final; AID 588855; Potency, µM (doses to about 46.1 µM), most hits filed as inhibitors; also: nearly all actives have a fitted effect of over 65% in size
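Smad-responsive CAGA-GFP expression was quantified in HEPG2 cells exposed to compounds and 500 pg/mL final TGF-beta for 18 h at 37 degrees C; unstimulated wells defined full inhibition.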
HT1080NT lethal: kills 2HG-producing HT-1080-NT fibrosarcoma cells. HT-1080-NT fibrosarcoma viability, CellTiter-Glo ATP luminescence, 48 h. Potency, µM (top dose mostly 46.1 µM), hits mostly cytotoxic. 360,000 tested, 1.6% active. AID 686970;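 also: NT is the 2HG producing partner of a matched IDH1 knockdown line; nearly all actives have a fitted effect of over 55% in size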
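Viability of the 2HG-overproducing fibrosarcoma line after 48 hours of compound exposure at 37 degrees C was determined by luminescence with CellTiter-Glo, and concentration-effect curves were then fitted and categorized.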
HepG2 viability: HepG2 cytotoxicity, counter-screen for TGF-b inhibitors; Potency, µM (highest dose often 46.1 µM), actives largely listed as cytotoxic; AID 588856; HepG2 CAGA-GFP viability, ATP luminescence, 18 h; 410,000 tested, 0.76% active
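CellTiter-Glo luminescence gave cytotoxicity after 18 hours at 37 degrees C. The cells were HepG2 CAGA-GFP in 1% FBS DMEM, stimulated with 500 pg/mL TGF-beta after compound addition. %Activity was normalised to no-cell wells (complete cell-killing) and DMSO (no toxicity), and curves were fitted and classified.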
KB-3-1 cytotox: kills parental KB-3-1 adenocarcinoma cells. Potency, µM (doses to about 46.1 µM), actives largely listed as cytotoxic. KB-3-1 viability, CellTiter-Glo ATP luminescence, 72 h. 400,000 tested, 1.4% active; also: nearly all actives have a fitted effect of over 60% in size
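Cytotoxicity measured as CellTiter-Glo luminescence after 72 h at 37 C. Compound titrations were pinned onto drug-naive KB-3-1 parental adenocarcinoma cells grown in DMEM with 10% FBS, and normalized data fitted to concentration-response curves.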
HT1080 IDH1KD tx: kills HT-1080 cells with IDH1 knockdown; AID 686971; HT-1080 IDH1 knockdown viability, ATP luminescence, 48 h; 360,000 tested, 2% active; Potency, µM (series often up to 46.1 µM), most hits filed as cytotoxic
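HT-1080-IDH1KD cells (IDH1 knocked down), 750/well in RPMI with 5% FBS, treated with compound 48 h at 37 degrees C. Viability by CellTiter-Glo luminescence, normalised to DMSO and no-cell wells; concentration-response curves classed.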
Hits are given with their value; i = inactive; ? = inconclusive; nt = not tested or not shown; [ ] = another dose, or the depositor's remark. Hits are enriched below; roughly 6.6% of the tested compounds scored in any of these assays. Calls follow the shape of the dose curve; as a rule, active = well fitted curve in the direction sought with a large enough effect; inconclusive = small, poorly fitted or top-dose-only effect, or another doubt; inactive = no such curve, though single readings can be large; an effect the other way counts as inactive or inconclusive.

SMILES	KB-V1 cytotox	TGFb SMAD3 inh	HT1080NT lethal	HepG2 viability	KB-3-1 cytotox	HT1080 IDH1KD tx
CNC(=O)c1c(NC(=O)/C=C/c2ccccc2Cl)sc2c1CCC2	i	i	nt	i	i	nt
CCN(CC)c1ccc(/C=C/c2cc(Cl)nc3ccccc23)cc1	i	i	nt	i	i	nt
Cc1sc2ncnc(N3CCN(Cc4ccccc4)CC3)c2c1-c1ccccc1	10.3µM	i	i	i	?	i
CCOC(=O)c1cccc(NC(=O)N2Cc3ccccc3Oc3ncccc32)c1	nt	nt	nt	i	nt	nt
CCc1ccc(NC(=O)c2ccc(NS(=O)(=O)c3c(C)noc3C)cc2)cc1	i	i	nt	i	i	nt
COc1ccccc1NC(=O)C(C(C)C)N1C(=O)c2ccccc2C1=O (centres undefined)	i	i	i	i	i	i
Cc1ccc(-c2noc(CCC(=O)N3CCCc4ccccc43)n2)cc1	23µM	i	i	i	i	i
O=C(NCCCSc1ccccc1)c1cc(Br)ccc1O	i	?	?	i	i	18.4µM
Cc1cc(OCC(=O)Nc2cc(S(=O)(=O)N3CCOCC3)ccc2N2CCCC2)ccc1C(C)C	7.3µM	i	i	i	i	i
Cc1ccc2nsnc2c1NC(=O)c1ccc(-c2cc(Cl)ccc2Cl)o1	?	?	16.4µM	i	?	i
COc1cccc(OCCn2cc(C(=O)c3ccco3)c3ccccc32)c1	20.6µM	?	i	i	i	?
Cc1cc(C(=O)CCl)c(C)n1CCc1ccc(F)cc1	?	?	5.8µM	i	?	5.17µM
Cc1ccc(Cn2c(C(CO)Nc3nc(-c4ccc(F)cc4)cs3)nc3ccccc32)cc1 (centres undefined)	i	i	?	i	16µM	?
COc1cccc(-c2cc(C(=O)Nc3nc4ccccc4s3)c3ccccc3n2)c1	21µM	i	?	i	i	?
Clc1ccc(Nc2c3c(nc4ncnn24)CCC3)cc1	7.3µM	?	i	i	i	i
N=c1oc2ccc3ccccc3c2cc1-c1nc(-c2ccccc2)cs1	i	i	i	i	i	i
CCOC(=O)Cn1nc(-c2ccc(Cl)cc2)cc1N	i	i	i	i	i	i
N/C(=N\OC(=O)Nc1ccccc1)c1ncc([N+](=O)[O-])s1	?	11µM	?	8.9µM	?	21µM
O=c1[nH]c(SCC2CCCCO2)nc2ccccc12 (centres undefined)	?	i	i	i	i	i
CCCCOc1ccc(C2=NC(c3ccccc3)=Nc3ccc(OC)cc3N2)cc1	i	i	nt	i	i	nt
N=c1c(S(=O)(=O)c2ccc(Cl)cc2)cc2c(=O)n3ccccc3nc2n1Cc1ccco1	i	i	i	i	?	i
OC[C@@H]1CN(Cc2cccc(C(F)(F)F)c2)C[C@H](n2cnc3c(NCc4ccc(F)cc4)ncnc32)O1	?	?	?	i	?	21µM
Cc1ccc(Cc2c(-c3ccc(Cl)cc3)nc3c(C)cc(Br)cn23)cc1	i	?	?	i	?	16.4µM
COC(=O)CSC1=C(C#N)C(c2ccc(F)cc2)CC(=O)N1 (centres undefined)	i	i	i	i	i	i
Cc1ccc(CCNC(=O)c2ccc3c(c2)N(Cc2ccc(F)cc2)CCS3)cc1	i	i	nt	i	i	nt
SMILES	KB-V1 cytotox	TGFb SMAD3 inh	HT1080NT lethal	HepG2 viability	KB-3-1 cytotox	HT1080 IDH1KD tx
CCOc1ccc(CN2CCC(C(=O)Nc3cccc(-c4ccn[nH]4)c3)CC2)cc1Cl	?	?	18µM	i	i	?
CC(C)c1cc(C(C)C)c(S(=O)(=O)N2c3ccccc3[C@@]3(Br)C[C@H]4C(=O)N[C@@H](Cc5ccccc5)C(=O)N4[C@@H]23)c(C(C)C)c1	?	8.91µM	i	i	16.4µM	i
O=C(c1ccccc1F)n1c2c(c3ccccc31)CCCC2	?	i	?	i	?	15µM
c1ccc2c(c1)[nH]c1c(N3CCC4(CC3)OCCO4)ncnc12	?	?	i	i	i	?
CN(Cc1ccccc1)C(=O)COC(=O)c1ccc[nH]c1=O	i	i	i	i	i	i
CCCNC(=S)N1CCC(Cc2ccccc2)CC1	i	i	i	i	i	i
COc1ccc(CCNc2nc(SCc3ccc(Cl)cc3)nc3ccccc23)cc1OC	nt	i	nt	i	nt	nt
COc1cc(-c2coc3c(C(=O)NCc4ccc(C(F)(F)F)cc4)cccc23)ccc1O	?	?	?	i	?	25.9µM
O=C(NCc1ccccc1)c1ccc2c(c1)sc1nc(-c3ccc(F)cc3)cn12	nt	i	nt	i	nt	nt
COc1cccc(C(C)(O)c2nc(-c3csc4ccccc34)cs2)c1 (centres undefined)	i	18µM	21µM	i	i	?
Fc1ccc(-c2nc(-c3cccs3)[nH]c2-c2ccc(F)cc2)cc1	16µM	14µM	i	i	18µM	i
CCN(CC)c1nc2c(S(=O)(=O)c3ccccc3)nnn2c2ccc(Cl)cc12	?	?	nt	i	i	nt
COc1nccnc1NS(=O)(=O)c1ccc(N=Cc2c(C)[nH]n(-c3ccc(C)c(C)c3)c2=O)cc1	?	?	10µM	10µM	?	7.94µM
O=C(Nc1nc2ccccc2s1)C1c2ccccc2Oc2ccccc21	18µM	?	i	i	i	i
O=C(O)C1CCN(c2nc(-c3ccccc3)nc3c2oc2ccccc23)CC1	i	i	i	i	i	i
Cc1cc2c(N=O)c(NO)ccc2[nH]1	4.11µM	?	i	i	?	?
Cc1ccc2nc3sc(C(=O)NCc4ccco4)cc3cc2c1	i	nt	nt	nt	i	nt
Clc1ccc(OCCOCCOc2cccc3cccnc23)c(Br)c1	i	?	?	16µM	i	?
O=C(Nc1nc(-c2ccc3c(c2)OCCO3)cs1)C1CC(=O)N(c2ccc3c(c2)OCCO3)C1 (centres undefined)	i	i	nt	i	?	nt
Cc1ccccc1NC(=O)CSc1cn(CC(=O)N2CCCCCC2)c2ccccc12	nt	i	nt	i	nt	nt
CCc1cc(Cn2nc(-c3ccccc3)cc2C(=O)NCc2cccc(C(F)(F)F)c2)on1	i	?	i	i	i	i
COCC1CCN(Cc2cn(Cc3ccccc3)nc2-c2cc3ccccc3o2)CC1	i	i	i	i	i	?
CCc1cccc(C)c1NC(=O)C(CC)n1ncn2c(cc3cc(C)ccc32)c1=O (centres undefined)	i	i	nt	i	i	nt
CC(C)C1C(=O)N(Cc2cn(CC3CCCCC3)nn2)CCS(=O)(=O)N1Cc1ccc(-c2ccc(F)nc2)cc1 (centres undefined)	?	?	?	i	16.4µM	?
CN(C1=C(N2CCCCC2)C(=O)c2ccccc2C1=O)c1ccccc1	i	18µM	?	i	i	?
